Assay results: PubChem BioAssay (NCI)
Compounds without any hit were thinned out: in the full panel of roughly 83,000, 20% have a hit.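 Assay: single dose, 48 h. Readout: percent growth (0 = no net growth; negative = cell death). Active: <10.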 A number with no mark means an inactive call. Calls of active or inactive are those of the source.

Each compound was assayed on SK-MEL-5 melanoma (assay: NCI-60 one-dose screen, 48 h (100 = growth as untreated, 0 = no growth, -100 = all killed)). Details: 10 µM unless noted.

SMILES | growth
C=C(C)[C@@H]1CC[C@]2(C(=O)N3CCCNCC3)CC[C@]3(C)[C@H](CC[C@@H]4[C@@]5(C)CCC(=O)C(C)(C)[C@@H]5CC[C@]43C)[C@@H]12 | 94.1%
COc1ccc(/C=C/C(=O)NCC(C)O)cc1 (stereo unspecified) | 101%
Cc1c(C)c2c(c(C)c1NC(=O)CCCCCCC(=O)O)CCC(C)(CCCC(C)CCCC(C)CCCC(C)C)O2 (stereo unspecified) | 81%
CN(C)c1ccc(N=C2C=CC(=O)C=C2)cc1 | 87.2%
COc1ccc(OCC(CO)N2CCN(c3ccccc3)CC2)cc1 (stereo unspecified) | 104%
CCCCC(=O)OC1CCCCC1C (stereo unspecified) | 91.2%
COc1cccc(-c2nn(-c3ccccc3)cc2-c2ccnc(NCCNS(=O)(=O)c3cccc(F)c3)c2)c1 | 26.7%
Cc1cc(Cl)c2c(N(C)C)cccc2n1 | 101%
COc1ccccc1-n1cnc(N)c1C(=O)c1cc(OC)c(OC)c(OC)c1 | 28.5%
Cc1cc(N2CCCCC2)nc(N(CCNc2ccnc3cc(Cl)ccc23)Cc2ccco2)n1 | -90.5% (active)
N#CC1=C(N)Oc2c(c(N)nn2-c2ccccc2)C1c1ccc(Cl)cc1Cl (stereo unspecified) | 101%
COc1ccc(NC(=O)c2ccc3c(c2)nc(-c2cc4ccccc4[nH]c2=O)n3-c2cc(C(C)(C)C)[nH]n2)cc1 | 84%
Cc1ccc(Cc2cnc(NC(=O)/C=C/c3cccc(C)c3)s2)cc1 | 12.6%
Oc1cccc2oc(=S)[nH]c12 | 105%
NC(=O)NCC1CCCCC1 | 109%
N#Cc1cnc2cc(OC[C@@H](O)CO)c(NC(=O)CC3CSSC3)cc2c1Nc1ccc(OCc2cccc(F)c2)c(Cl)c1 | -97% (active)
CC(=O)OCCCCCCn1c2ccccc2c2c3c(c4c5ccccc5n(C)c4c21)C(=O)N(O)C3=O | 41.7%
Cc1nn2c(-c3nc4cc(Cl)c(Cl)cc4[nH]3)c(-c3ccc(F)cc3)nc2s1 | 31.9%
Nc1c2c(nc3ccc(Cl)cc13)CC(c1ccc(O)cc1)CC2=O (stereo unspecified) | 23.6%
O=C1c2ccccc2C(=Cc2ccccc2)c2ccccc21 | 13.7%
C/C(=N\NC(=O)C(C)SC(C)C(=O)N/N=C(\C)c1cccnc1)c1cccnc1 (stereo unspecified) | 98.4%
O=C1CCC/C=C\C[C@H]2C=C(Cl)C(=O)/C2=C/C[C@H](CCCCC(F)(F)F)OC(=O)CCC/C=C\C[C@H]2C=C(Cl)C(=O)/C2=C/C[C@H](CCCCC(F)(F)F)O1 | -94.1% [7.5 µM] (active)
O=C1/C(=C\c2ccco2)SC(=S)N1CCc1ccc(O)cc1 | 97.4%
O=C(O)/C(=C/c1ccc(O)cc1)c1ccccc1 | 95.5%
CCCCC/C(=C\c1ccccc1)C1OC(C)C(C)O1 (stereo unspecified) | 92.8%
Cc1cc(C=O)c(C)c2c1[nH]c1ccccc12 | 112%
